The source made the active and inactive calls. Calls follow the shape of the dose curve; as a rule, active = well fitted curve in the direction sought with a large enough effect; inconclusive = small, poorly fitted or top-dose-only effect, or another doubt; inactive = no such curve, though single readings can be large or run the other way.
Experiment: Cellular Toxicity (caspase-3) MRC-5 (AID 659);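 also: cells exposed to compound for 16 h at 37 °C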
Settings: MRC-5 cells, luminescence, normalized: DMSO 0%, 10 µM staurosporine 100%; series mostly up to 91.7 µM; caspase-3 activation: at the top concentration
Excerpt: NIH Chemical Genomics Center [NCGC]
NIH Molecular Libraries Screening Centers Network [MLSCN]
National Institutes of Environmental Health Sciences [NIEHS]
National Toxicology Program [NTP]
We have developed a 1536-well cell-based assay for quantitative high throughput screening (qHTS) against a number of cell lines to determine in vitro caspase 3/7 activity of small molecules. This particular assay uses the MRC-5 cell line which is derived from human normal lung fibroblasts.
NCGC Assay Protocol Summary:
The Caspase-Glo 3/7 assay (Promega) is a homogeneous method to measure caspase-3 and caspase-7 activities in cultured cells. The quantitation of caspase 3/7 activity is based on the cleavage of a peptide-aminoluciferin substrate. After caspase cleaves the substrate the free aminoluciferin is liberated and serves as the substrate of luciferase, which generates the light. The luminescent signal is proportional to amount of caspase 3/7 activity present.
Using the Caspase-Glo 3/7 assay, the amount of caspase 3/7 activity was measured in the MRC-5 line with complete culture medium following compound treatment for 16 hours. The assay was performed in opaque white 1536-well plates. In the screen, tamoxifen and staurosporine were used as positive controls. Library compounds were measured for their ability to cause the activation of caspase 3/7 in the cell line, as reflected by an increase in luminescence signal, in a concentration-dependent manner. Data were normalized to the controls for basal activity (DMSO only) and 100% stimulation (10 uM staurosporine). AC50 values were determined from concentration-response data modeled with the standard Hill equation.
qHTS protocol for caspase 3/7 assay in MRC-5 cells
[Step] [Parameter] [Value] [Description]
1. Reagent; 5 uL; 1500 MRC-5 cells/well
2. Time; 5 hr; 37 °C incubation
4. Controls; 23 nL; Tamoxifen 0.23 uM to 100 uM & staurosporine 1.4 pM to 100 uM
5. Time; 16 hr; 37 °C incubation
6. Reagent; 5 uL; Caspase-Glo 3/7 reagent
7. Time; 1 hr; Room Temperature
8. Detection; Luminescence; Viewlux plate reader
Keywords: caspase 3/7, apoptosis, MRC-5 cell line, luminescence, NTPHTS, NTPHTS_NCGC, NIEHS, EPA, DSSTox, MLSMR, MLSCN, NIH Roadmap, qHTS, NCGC

Structure (SMILES)	caspase-3 activation
NC1CCC(CC2CCC(N)CC2)CC1 (stereo not given)	-0.429% (inactive)
CC[N+](=O)[O-]	3.39% (inactive)
CN(C)C(=O)Nc1ccc(Cl)cc1	-0.777% (inactive)
c1ccc(NNc2ccccc2)cc1	1.25% (inactive)
O=[N+]([O-])CCO	2.17% (inactive)
C=CC(=O)OCCO	-1.24% (inactive)
ClCC(Cl)CCl	0.728% (inactive)
CC(C)Br	-1.3% (inactive)
C(CCOCC1CO1)COCC1CO1 (stereo not given)	2.01% (inactive)
CCCN(CCC)c1c([N+](=O)[O-])cc(C(F)(F)F)cc1[N+](=O)[O-]	0.957% (inactive)
CN(C)N=O	0.361% (inactive)
CN=C=O	-1.29% (inactive)
Oc1c(Cl)cccc1Cl	0.784% (inactive)
BrCC(Br)C1CCC(Br)C(Br)C1 (stereo not given)	1.08% (inactive)
ClC(Cl)Br	-2.25% (inactive)
Cc1ccc(N)c(C)c1	1.04% (inactive)
Nc1ccc(-c2ccccc2)cc1	-0.268% (inactive)
CCN(N=O)C(N)=O	-1.07% (inactive)
Oc1cc(Cl)c(Cl)c(Cl)c1	1.04% (inactive)
CCCCCCCCCCCOC(=O)c1ccccc1C(=O)OCCCCCCCCCCC	-0.512% (inactive)

Structure (SMILES)	caspase-3 activation
CCC/C=N/O	3.96% (inactive)
CC(C)OS(C)(=O)=O	0.533% (inactive)
N#C/C=C/C#N	-3.25% (inactive)
C1CC2OC2CC1C1CO1 (stereo not given)	-2.49% (inactive)
CC(C)(C)C(O)(CCc1ccc(Cl)cc1)Cn1cncn1 (stereo not given)	-0.0388% (inactive)
S=C1NCCN1	0.375% (inactive)
O=c1ccc(=O)[nH][nH]1	0.804% (inactive)
ClCC(Cl)Cl	-0.633% (inactive)
C=CCBr	-1.49% (inactive)
CC12CC1(C)C(=O)N(c1cc(Cl)cc(Cl)c1)C2=O (stereo not given)	0.221% (inactive)
OCC(Cl)CCl (stereo not given)	0.272% (inactive)
Nc1ccccc1-c1ccccc1	0.281% (inactive)
N#CC(Br)Br	3.53% (inactive)
ClCC(Br)CBr (stereo not given)	0.132% (inactive)
CCOC(=O)CBr	0.657% (inactive)
c1ccc(N=NNc2ccccc2)cc1	-0.977% (inactive)
CCC[N+](=O)[O-]	1.16% (inactive)
C=CCc1cc(OC)c2c(c1)OCO2	1.61% (inactive)
Nc1ccc2ccccc2c1	-1.39% (inactive)
O=[N+]([O-])c1ccc(O)c([N+](=O)[O-])c1	-1.05% (inactive)

Source: PubChem BioAssay (NCATS)
